# Test results published in PubChem BioAssay AID588719 (Southern Research Specialized Biocontainment Screening …, 2011).
# Screen size: about 1,500 compounds; about 920 (61%) were called active. The rule behind the calls is not given here. So high a share suggests a set chosen from earlier hits. This is one part of the list. Results with a measured potency or affinity are listed apart.
# Assay: Vero 76 cell cytotoxicity, dose response, cytotoxicity control for VEEV inhibitor project (AID 588719)
# Conditions: Vero 76 cells viability, cytotoxicity counter-screen; series mostly up to 25 µM
row,Compound,outcome
1,c1ccc(CCNc2ccc3c(c2)Cc2ccccc2-3)nc1,inactive
2,Cc1cc2ccc3ccccc3c2cc1CN(C)C,inactive
3,Cc1cccc(C(=O)Nc2ccccc2SCC2CSc3nc4ccccc4c(=O)n32)c1 (configuration not stated),inactive
4,O=C(CC1C(=O)NC2CCCCC2N1C(=O)c1ccc([N+](=O)[O-])cc1)Nc1ccccc1 (configuration not stated),inactive
5,CC(=O)C1C(N2CC2)CC2C3CCC4=CC(=O)CCC4(C)C3CCC21C (configuration not stated),inactive
6,CN1CCN(/N=C/c2ccc(N(c3ccccc3)c3ccccc3)cc2)CC1,inactive
7,OC1(c2cccs2)CN(c2ccc(Br)cc2)C2=[N+]1CCCS2 (configuration not stated),inactive
8,Nc1ccccc1/C=C/c1ccccc1N,inactive
9,CN(C)CCC(=O)C(Cc1ccccc1)c1ccccc1 (configuration not stated),inactive
10,Cc1nn(-c2ccccc2)nc1C(=O)Nc1nnc(C(F)(F)F)s1,inactive
11,CCCc1nnc(NC(=O)c2nc(S(=O)(=O)Cc3ccc(C)cc3)ncc2Cl)s1,inactive
12,COc1ccccc1NC(=O)c1nc(S(=O)(=O)Cc2ccccc2)ncc1Cl,inactive
13,Cc1ccc(C)c(NS(=O)(=O)c2ccc(-n3cccn3)cc2)c1,inactive
14,Cc1ccccc1-c1n[nH]c(=S)n1/N=C/c1ccc(-c2ccccc2Br)o1,inactive
15,O=C(COC(=O)c1ccc(Br)o1)NCc1ccc(Cl)cc1,inactive
16,Cc1noc(C)c1NC(=O)N(C)C[C@H]1OCc2cnnn2CCCC(=O)N([C@H](C)CO)C[C@@H]1C,inactive
17,CC(C)(C)C(=O)Nc1sc(-c2ccccc2)cc1C(=O)O,inactive
18,Nc1cc[n+](CC(=O)c2ccc3c(c2)OCCO3)cc1,inactive
19,CN(C)c1ccc(C(=O)c2ccc(N(C)C)c3ccccc23)cc1,inactive
20,O=C(OCC(=O)N1CCOCC1)c1ccc2[nH]c3c(c2c1)CCCC3,inactive
21,COc1ccc(-n2c(O)c(C=NCCN(C)C)c(=O)[nH]c2=O)cc1,inactive
22,O=C(Nc1ccc(N2CCCCC2)c(Cl)c1)c1cccnc1,inactive
23,Cc1c(O)c2ccccc2oc1=O,inactive

row,Compound,outcome
1,CC1=C(C(=O)N2CCOCC2)CC(CC(=O)NC2CCCCC2)C(=O)N1Cc1ccc(C(C)(C)C)cc1 (configuration not stated),inactive
2,COc1ccc(C2CC(=O)C3=C(C2)NC(C)=C(C#N)C3c2ccc(N(C)C)cc2)cc1 (configuration not stated),inactive
3,CC(=O)/C(C#N)=C1\NC(=O)C(Cc2ccccc2)S1 (configuration not stated),inactive
4,CCc1nc(CN2CCCC(C(=O)Nc3ccc(-c4cccc(OC)c4)cc3)C2)c(C)[nH]1 (configuration not stated),inactive
5,COc1ccc(O)c(CN2CCCC(C(=O)Nc3cccc(-n4cccn4)c3)C2)c1 (configuration not stated),inactive
6,CN(c1ccc(OCC(=O)Nc2ccccc2C(=O)O)cc1)S(=O)(=O)c1ccc(Cl)cc1,inactive
7,COc1ccc(-c2csc(NC(=S)NC(=O)c3cccs3)n2)cc1Br,inactive
8,Cc1nn(Cc2c(Cl)cccc2Cl)c(C)c1NC(=O)c1cc(C(C)C)on1,inactive
9,O=c1[nH]c(SCc2nc3c(cnn3-c3ccccc3)c(=O)[nH]2)nc2ccccc12,inactive
10,CCN(CC)P(=O)(NC(=O)C(Cl)(Cl)Cl)N(CC)CC.[Cl-].[Cl-].[Cl-].[Nd+3],inactive
11,Cc1nc(/C(N)=N/OC(=O)c2ccccc2Cl)c(C(F)(F)F)o1,inactive
12,C/C(N)=C(/C#N)C(=O)CSc1nnc(-c2ccc(OC(F)F)cc2)o1,inactive
13,COc1ccc(NC(=O)N(C)C[C@H]2Oc3cc(Br)ccc3S(=O)(=O)N([C@H](C)CO)C[C@@H]2C)cc1,inactive
14,Cc1[nH]c(=S)[nH]c(=O)c1Cc1c(O)ccc2ccccc12,inactive
15,CN(C)C1CCc2[nH]c3c(F)cc(F)cc3c2C1 (configuration not stated),inactive
16,COc1ccc2c(c1)c(CCN)c(C)n2Cc1ccccc1,inactive
17,Cc1ccc2nc(-c3ccc(NS(=O)(=O)c4c(C)n(C)c(=O)n(C)c4=O)cc3)sc2c1,inactive
18,COc1cc(NC(=O)C2=C(C)OCCS2)c(Cl)cc1C(=O)NCCCN1CCCC(C)C1 (configuration not stated),inactive
19,Cc1nn2c(NCCN(C)C)c3c(nc2c1-c1ccccc1)CCC3,inactive
20,CCOC(=O)C(C(=O)OCC)C(c1ccccc1)N1CCN(c2ccccc2)CC1 (configuration not stated),inactive
21,OC1(c2cccs2)CN(c2ccc(Cl)cc2)C2=[N+]1CCCC2 (configuration not stated),inactive
22,Cc1cn([C@H]2C[C@H](O)[C@@H](CCC(=O)NCc3ccc(N(C)C)cc3)O2)c(=O)[nH]c1=O,inactive
23,CC(C)=CCN1CCN(Cc2nc(C(C)C)cs2)CC1CCO (configuration not stated),inactive

row,Compound,outcome
1,O=C1C(=Cc2ccccc2O)SC(=S)N1CCCN1CCOCC1,inactive
2,N=C1C(c2nc(-c3ccc(Cl)cc3)cs2)=C(O)CN1CCCN1CCOCC1,inactive
3,COCCNC(=O)CCCn1c(=O)c2cc(OC)c(OC)cc2n(CC(=O)Nc2ccc(C)c(F)c2)c1=O,inactive
4,CC(C)(C)c1cc(NC(=O)c2cc(F)c(F)c(F)c2F)no1,inactive
5,CCN(Cc1ccncc1)C(=O)c1ccccc1NS(=O)(=O)c1ccc(Br)cc1,inactive
6,COc1cc(OC)cc(C(=O)NCCSc2c[nH]c3ccccc23)c1,inactive
7,COc1cc(OC)cc(C(=O)NCC(=O)OCC(=O)NC2CCCc3ccccc32)c1 (configuration not stated),inactive
8,O=C(/C=C/c1ccccc1)c1ccccc1,inactive
9,Cc1ccc(C(=O)/C=C/c2ccccc2)o1,inactive
10,COc1ccc(C(=O)NCC(=O)NCc2ccc3c(c2)OCO3)cc1[N+](=O)[O-],inactive
11,O=C(COC(=O)c1ccc(O)cc1)Nc1ccc2c(c1)OCO2,inactive
12,CCOc1ccccc1OCCC(=O)N1CCN(S(=O)(=O)c2ccccc2[N+](=O)[O-])CC1,inactive
13,CCCOc1ccc(Oc2nc(-c3ccncc3)nc3ccccc23)cc1,inactive
14,COc1ccccc1[C@]1(C)ON(c2ccccc2C(F)(F)F)C1=O,inactive
15,[O-][n+]1onc2c1CCc1[nH]c(-c3ccccc3)nc1-2,inactive
16,COc1ccc(/C=C/C(=O)c2cc3cccc(OC)c3oc2=O)cc1,inactive
17,COc1ccc(C=CC(=O)c2c(OC)cc(OC)c(OC)c2O)cc1,inactive
18,CCOC(=O)NNc1cc(C(F)(F)F)ccn1,inactive
19,Cc1ccc(C(=O)Nc2ccccc2SCC2CSc3nc4ccccc4c(=O)n32)cc1 (configuration not stated),inactive
20,COc1cc2c(cc1NC(=O)c1ccc(C(C)(C)C)cc1)CCCC2,inactive
21,Cc1ccc(C(C)C)cc1OCC(=O)Nc1nnc(C2CC2)s1,inactive
